Compound activity as filed in PubChem.
SRC3 TRFRET art – TR-FRET detection interference compounds, artefact control for PPARgamma SRC-3 recruitment agonists, biochemical, TR-FRET ratio | TR-FRET artefact counter-screen, PPARgamma/SRC-3 format; stronger effect = higher value | TR-FRET ratio at 8 µM | 99,000 tested, 0.39% active
TR-FRET SRC-2 ct – TR-FRET signal artefacts, primary screen, artefact control for PPARgamma SRC-2 agonist project, biochemical; TR-FRET artefact counter-screen; stronger effect = higher value; 200,000 tested, 0.4% active; TR-FRET ratio at 8 µM
PPARg SRC3 recr – PPARgamma agonists recruiting SRC-3 coactivator, primary screen, biochemical | Peroxisome proliferator-activated receptor gamma (Homo sapiens), P37231 | biochemical PPARgamma/SRC-3 coactivator recruitment assay | activation, % at 8 µM | 200,000 tested, 0.26% active; in the data active = activation above about 23%;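 note: 0% = DMSO and 100% = reference agonist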
Target sequence (P37231 whole entry, looked up): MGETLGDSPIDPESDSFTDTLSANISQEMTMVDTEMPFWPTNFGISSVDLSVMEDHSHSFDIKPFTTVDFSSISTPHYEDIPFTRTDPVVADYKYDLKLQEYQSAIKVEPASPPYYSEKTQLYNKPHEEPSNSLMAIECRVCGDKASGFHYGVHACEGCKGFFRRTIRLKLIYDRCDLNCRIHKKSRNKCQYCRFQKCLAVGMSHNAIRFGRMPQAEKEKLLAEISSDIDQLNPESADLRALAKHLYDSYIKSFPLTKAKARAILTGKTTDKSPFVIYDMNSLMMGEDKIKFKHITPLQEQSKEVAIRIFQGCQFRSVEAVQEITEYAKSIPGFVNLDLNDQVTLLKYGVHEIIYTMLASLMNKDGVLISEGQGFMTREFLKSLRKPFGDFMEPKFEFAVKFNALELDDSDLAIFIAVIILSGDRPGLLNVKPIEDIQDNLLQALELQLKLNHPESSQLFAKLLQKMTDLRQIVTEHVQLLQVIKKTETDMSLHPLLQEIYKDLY
PPARg SRC-2 ag – agonists of PPARg-SRC-2 recruitment, primary screen, biochemical, HTS | AID 1032, 2008 | 200,000 tested, 0.34% active | PPARgamma LBD-SRC-2 recruitment | activation, % at 8 µM; in the data active = activation above about 22%;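 note: 0% = vehicle and 100% = reference agonist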
SRC1 TRFRET art – TR-FRET detection interference compounds, primary screen, artefact control for PPARgamma SRC-1 recruitment agonists, biochemical, TR-FRET emission ratio. TR-FRET ratio at 8 µM. 99,000 tested, 0.34% active. TR-FRET detection artefact counter-screen; stronger effect = higher value. AID 1051, 2008; in the data active = TR-FRET ratio above about 2300
PPARg SRC1 recr – PPARgamma agonists recruiting SRC-1 coactivator, primary screen, biochemical | 200,000 tested, 0.41% active | PPARgamma-SRC-1 coactivator recruitment biochemical assay | Peroxisome proliferator-activated receptor gamma (Homo sapiens), P37231 | AID 631, 2007 | activation, % at 8 µM; in the data active = activation above about 19%;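 note: 0% = DMSO and 100% = reference agonist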
Starred values were filed as active, the others as inactive; x = no result shown. Compounds with a hit are over-represented: about 0.9% of the library has one in this group of screens. Cut-off read from the data, not from the text of the source, unless noted: active = TR-FRET ratio above about 2000; inactive = the rest.

SMILES	SRC3 TRFRET art	TR-FRET SRC-2 ct	PPARg SRC3 recr	PPARg SRC-2 ag	SRC1 TRFRET art	PPARg SRC1 recr
Cc1ccc(S(=O)(=O)N(C)c2ccc3sc(C)nc3c2)cc1	1498	1430	6	6	1519	4
O=C(CSc1nnnn1Cc1ccccc1)NCC(=O)c1ccccc1	x	1643	9	23*	x	6
N#Cc1cc2ccccc2nc1SCc1cccnc1	1426	1334	-1	-1	1739	0
CN(C)C(=O)COC(=O)c1ccccc1Sc1ccccc1C#N	1480	1720	4	12	1957	13
COc1ccc(C2CC(c3cccs3)=NN2C(=O)COC(=O)c2cncc(Br)c2)cc1OC (stereo unspecified)	2284*	1406	3	2	2246	11
Cc1cccc(N2C(S)=C(C#N)C(=O)NC2c2ccco2)c1 (stereo unspecified)	1528	1620	5	8	1809	11
CCC(C)C(NC(C)=O)C(=O)NC(=O)NC(c1ccccc1)c1ccccc1 (stereo unspecified)	x	1507	0	1	x	5
COC(=O)CSc1nc2cc3c(cc2cc1C#N)OCO3	x	1413	18	3	x	81*
CCOC(=O)CCNC(=O)Nc1ccc2nc(C)n(Cc3cccc(Cl)c3)c(=O)c2c1	x	1989*	17	9	x	18
Cc1c(C(=O)Nc2ccncc2)sc2nc(-c3ccc(F)cc3)cn12	2105*	1995*	13	22	2289	6
COc1ccc(N2C(=O)CC(Nc3ccc(C(=O)O)cc3)C2=O)cc1OC (stereo unspecified)	1527	1699	5	9	2011	5
O=C(NCC1CCCO1)C1CCCN1C(=O)Nc1ccc(Cl)cc1 (stereo unspecified)	1562	1405	2	-1	1685	-5
O=C(Nc1ccc2oc(-c3ccncc3)nc2c1)c1c(F)c(F)c(F)c(F)c1F	x	1536	9	-2	x	48*
COC(=O)C1=C(C)NC(=O)CC1c1cc2c(cc1Br)OCO2 (stereo unspecified)	2175*	1470	6	-3	1895	-1
O=C(CSCC(=O)N1CCCCC1)Nc1nc(-c2ccccc2)c(-c2ccccc2)s1	2244*	1498	8	8	2010	4
COc1ccc(Br)cc1C(=O)N/N=C/c1ccc([N+](=O)[O-])cc1	1795	1717	0	5	2467*	30*
O=C(Nc1nc(-c2nc3ccccc3s2)cs1)C1COc2ccccc2O1 (stereo unspecified)	1956	1973*	10	17	2597*	9
O=C(CSc1ncnc2c1oc1ccccc12)Nc1ccccc1C(F)(F)F	1851	1704	12	7	2040	11
CCOC(=O)C1=C(O)/C(=C/c2cccc(OC)c2O)N=C1C	2061*	1738	3	7	2067	11
C(=N\C(/N=C/c1ccco1)c1ccco1)/c1ccco1	1658	1592	-1	15	1958	1
O=C(CSc1nc(C2CC2)nc2ccccc12)N1c2ccccc2Sc2ccc(C(F)(F)F)cc21	x	1994*	3	-1	x	-1
CCC(CC(C)(C)O)C(=O)NNC(=S)Nc1ccccc1 (stereo unspecified)	1494	1197	-1	-1	1522	0
Cc1c(Nc2scc(-c3ccccc3)[n+]2-c2ccccc2)c(=O)n(-c2ccccc2)n1C	1624	1361	-5	-4	1586	-2
Cc1cc(NC(=O)CN2C(=O)NC3(CCC(C)CC3)C2=O)no1 (stereo unspecified)	1468	1764	5	22*	2022	5
C/C(=N\Nc1nc2ccccc2s1)c1ccc(Br)s1	1556	1493	3	3	2044	23*
COc1cccc(-c2cc3nc(-c4ccccc4)cc(N4CCC5(CC4)OCCO5)n3n2)c1	x	2317*	8	7	x	9
CCOc1ccc(-n2c3nc4ccccc4nc3c3c(=O)n(Cc4ccco4)cnc32)cc1	x	1566	84*	7	x	45*
CCn1c(CNC(=O)Cc2ccc(OC)cc2)nnc1SCCOc1ccccc1	x	1574	1	-2	x	3
COc1ccc(NC(=O)CC2C(=O)N(c3ccc(OC)cc3)C(=O)N2Cc2ccc(OC)c(OC)c2)cc1 (stereo unspecified)	1455	1545	1	-3	1658	0
CC(C)OC(=O)CSc1nc2cc3c(cc2cc1C#N)OCO3	x	1557	5	3	x	54*
